Results reported in PubChem BioAssay AID624133 (Broad Institute, 2012).
In all, about 1,600 compounds went through this assay and about 1,300 (81%) were called active. No rule for the calls is given here. So high a share suggests a set chosen from earlier hits. Not all results are given here. Potency and affinity values are given separately.

Assay: control 3'UTR Renilla luciferase suppression, dose response, counter-screen for Shn3 inhibitor project, cell-based, Clone20-Shn3RL, cherry-picked (AID 624133);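 also: 0% = neutral control wells and -100% = positive control wells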
Details: Clone20-Shn3RL cells, Renilla luciferase luminescence, 24 h; at 35 µM (top of the series) unless noted

Compound	activity change, negative = inhibition [%]
C=CCn1c(C)cc(C2=NNC(=NCC)SC2)c1C	-16.7
NC(=O)NC(CC(=O)NCCc1ccccn1)c1ccccc1Cl (stereo unspecified)	-110
S=c1[nH]nc(COc2cccc3ccccc23)n1Cc1ccccc1	-87.5
CC(C)(C)C(=O)Nc1ccc(NC(=O)c2ccco2)nc1	8.33
CCOC(=O)C1=C(C)N(CCCC(=O)O)C(=O)NC1c1ccc2ccccc2c1 (stereo unspecified)	-30
Cc1ccc(C(=O)N2CCN(C)CC2)cc1S(=O)(=O)N1CCCCCC1	65.3
CCN(CC)C(=S)Sc1c(-c2ccccc2)c2cc(Cl)ccc2[nH]c1=O	16.7
CC(C)(C)C(=O)Nc1cc2nn(-c3ccccc3)nc2cc1Cl	52.1
COc1ccc(OC)c(NC(=O)COC(=O)c2c3c(nc4ccccc24)CCCC3)c1	40
COc1cc(Nc2nc(-c3ccccc3)c3cc(C)ccc3n2)cc(OC)c1OC	16.7
Cc1ccc(S(=O)(=O)N2CCC3(CC2)OCCN3S(=O)(=O)c2c(C)cc(C)cc2C)cc1	-13.6
O=C(CSc1nc2[nH]ncc2c(=O)[nH]1)Nc1ccccc1C(F)(F)F	-108
Cc1csc(=O)n1CCC(=O)N(C)Cc1c(F)cccc1Cl	75
CN(C)c1ncnc2c1C(c1ccccc1)C(C)(C)O2 (stereo unspecified)	-22.2
O=C(OCc1ccccc1)N(CCCCN(CCCNCc1ccccc1)C(=O)OCc1ccccc1)CCCNCc1ccccc1	20
COc1ccc(-c2noc(CCCCC(=O)N3CCN(c4cc(C)ccc4C)CC3)n2)cc1	-30

Compound	activity change, negative = inhibition [%]
C=CC[C@H](CC(=O)N(CCO)Cc1ccccc1)C(=O)NC[C@H](OC(=O)[C@@H](CC=C)Cc1ccc(F)cc1)c1ccccc1	-75
CCS(=O)(=O)c1ccc2oc(SCC(=O)N3CCCCC3)nc2c1	35
CSc1nc(N2CCN(Cc3ccc4c(c3)OCO4)CC2)c2ccccc2n1	-16.7
Cc1ccc(NC(=O)c2oc3ccccc3c2COC(C)C)cc1S(=O)(=O)N1CCOCC1	25
Cc1ccc(CNC(=O)CSc2c3c(nc4ccc(Cl)cc24)CCCC3)o1	106
O=C(CSc1nc2c(c(=O)n1-c1ccc(Br)cc1)SCC2)NCc1ccco1	29.2
CC(C)c1c(O)c2c(n(-c3ccccc3)c1=O)CCCC2	-21.1
O=C(Nc1cccc(S(=O)(=O)NC2=NCCC2)c1)C1CC(=O)N(c2ccc3c(c2)OCCO3)C1 (stereo unspecified)	-66.7
C[C@@H]1CC=C[C@H]2[C@H]1C(=O)N(Cc1ccccc1)[C@H]2c1cccc([N+](=O)[O-])c1	162
COc1cc(NC(=O)c2cc3c(Cl)nc4ccccc4c3s2)cc(OC)c1OC	60
O=C(Nc1ccc(Cl)c(Cl)c1)c1cccc(S(=O)(=O)NCc2cccnc2)c1	-10
Cc1ccc(NC(=O)C2CCC(C(C)(C)C)CC2)cc1S(=O)(=O)N1CCOCC1 (stereo unspecified)	-100
O=C(NNc1ccccc1)C(=O)NNS(=O)(=O)c1ccc(CCCl)cc1	90
CCCc1nc2c(=O)n(C)c(=O)nc-2n(C)n1	71.8
COc1ccc(CNC(=O)C(C)n2ccc3cc(S(=O)(=O)N4CCCCCC4)ccc32)cc1 (stereo unspecified)	12.2
